Our source for the Potency and outcome values is PubChem BioAssay (Tox21).

Test [1] can be described thus: qHTS assay to identify small molecule antagonists of the sonic hedgehog signaling (Shh) pathway (AID 1259369; calls by dose curve; further: nearly all actives have a fitted effect of over 45% in size). In a few lines: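 3T3Gli1-Luc, conditioned-medium-stimulated, 24hr cpd, 37C/5% CO2; Gli1-driven firefly Luc luminescence after 30min RT with luciferase reagent. Cells plated 4hr before cpd.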
(In general: qHTS replaces the single test concentration by a dilution series.)

Test [2] deals with Estrogen receptor beta (Homo sapiens) (UniProt Q92731). As to the kind of experiment: qHTS assay to identify small molecule agonists of the estrogen receptor beta (ER-beta) signaling pathway (AID 1259377; active means well fitted activation curve with a large enough effect in the signal ratio in the repeat runs, not every such curve was filed as active; the % refers to the signal ratio). An outline of the steps: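 HEK293T ER-beta-UAS-bla; 2% charcoal-stripped FBS; cells pre-incubated 6 hr, compound 16 hr, 37C/5% CO2; LiveBLAzer B/G FRET substrate 2 h RT; fluorescence intensity read.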
Sequence of Estrogen receptor beta (Homo sapiens) (Q92731 whole entry, looked up): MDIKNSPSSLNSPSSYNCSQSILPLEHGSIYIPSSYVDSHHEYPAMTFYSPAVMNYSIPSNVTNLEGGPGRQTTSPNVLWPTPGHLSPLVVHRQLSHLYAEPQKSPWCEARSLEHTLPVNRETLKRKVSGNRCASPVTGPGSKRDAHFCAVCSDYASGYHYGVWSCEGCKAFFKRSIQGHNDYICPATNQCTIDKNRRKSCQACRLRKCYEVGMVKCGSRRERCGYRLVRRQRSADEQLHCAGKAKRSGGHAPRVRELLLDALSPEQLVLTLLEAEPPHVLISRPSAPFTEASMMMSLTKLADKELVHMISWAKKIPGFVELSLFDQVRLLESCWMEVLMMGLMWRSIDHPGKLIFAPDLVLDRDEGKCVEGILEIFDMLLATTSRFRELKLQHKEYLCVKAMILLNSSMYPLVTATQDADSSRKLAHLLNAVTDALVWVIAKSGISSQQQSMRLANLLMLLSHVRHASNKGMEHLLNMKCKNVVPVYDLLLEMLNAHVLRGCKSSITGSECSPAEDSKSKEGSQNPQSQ

Test [3] in a line: qHTS assay to identify small molecule agonists of the androgen receptor (AR) signaling pathway in the presence of an antagonist - cell viability counter screen (AID 1259379).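 Further: MDA-kb2 human breast cancer cells carrying an MMTV luciferase reporter; series mostly up to about 92 µM; nearly all actives have a fitted effect of over 25% in size.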 In a few lines: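 Cells: MDA-kb2 (MMTV-luc, AR and GR elements), 3,000/well, 5 hr settle. Added: nilutamide 3.0uM final, then compounds (15 conc.). Incubation: 16 hr, 37C, no CO2. Read-out: CellTiter-Fluor, 1 hr, fluorescence.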

Test [4] in a line: qHTS assay to identify small molecule agonists of the estrogen receptor beta (ER-beta) signaling pathway - cell viability counter screen (AID 1259380). Further: nearly all actives have a fitted effect of over 30% in size. In a few lines:
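HEK293T ER-beta-UAS-bla; 2% CS-FBS; 6 hr pre-plate, 16 hr cpd at 37C/5% CO2; LiveBLAzer read first, then CellTiter-Glo 30 min RT, luminescence.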

Test [5] can be described thus: qHTS assay to identify small molecule antagonists of the estrogen receptor beta (ER-beta) signaling pathway - cell viability counter screen (AID 1259382).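 Further: HEK293T cells carrying ER-beta-UAS-bla reporter stimulated with estradiol; series mostly up to about 92 µM; nearly all actives have a fitted effect of over 55% in size.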 In a few lines:
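Cells: ER-beta-UAS-bla HEK293T, 2,000/well, 2% CS-FBS, 6 hr settle. Cpd + E2 (1nM final), 16 hr, 37C/5% CO2. Bla FRET substrate 2 hr RT, then CellTiter-Glo 30 min RT, luminescence.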

The nature of test [6]: qHTS assay to identify small molecule agonists or antagonists of the thyroid stimulating hormone receptor (TSHR) signaling pathway - wild type cell line counter screen (AID 1259384; calls by dose curve). An outline of the steps:
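Wild-type HEK293 cells were plated 18 h at 37 C/5% CO2, pin-dosed with compound plus Ro20-1724 medium, held 30 min at room temperature, then given cAMP-d2 and anti-cAMP-cryptate; fluorescence was read after 1 h. Fifteen concentrations, triplicate.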

The target in test [7] is Progesterone receptor (Homo sapiens) (UniProt P06401). As to the kind of experiment: qHTS assay to identify small molecule agonists of the progesterone receptor (PR) signaling pathway (AID 1346784; calls by dose curve; further: nearly all actives have a fitted effect of over 30% in size). In a few lines: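 Beta-lactamase reporter read-out: after 16 hr compound treatment at 37C and a further 2 hr at room temperature with LiveBLAzer B/G FRET substrate, fluorescence was measured in PR-UAS-bla HEK 293T cells grown in 2% charcoal-stripped serum.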
Sequence of Progesterone receptor (Homo sapiens) (P06401 whole entry, looked up): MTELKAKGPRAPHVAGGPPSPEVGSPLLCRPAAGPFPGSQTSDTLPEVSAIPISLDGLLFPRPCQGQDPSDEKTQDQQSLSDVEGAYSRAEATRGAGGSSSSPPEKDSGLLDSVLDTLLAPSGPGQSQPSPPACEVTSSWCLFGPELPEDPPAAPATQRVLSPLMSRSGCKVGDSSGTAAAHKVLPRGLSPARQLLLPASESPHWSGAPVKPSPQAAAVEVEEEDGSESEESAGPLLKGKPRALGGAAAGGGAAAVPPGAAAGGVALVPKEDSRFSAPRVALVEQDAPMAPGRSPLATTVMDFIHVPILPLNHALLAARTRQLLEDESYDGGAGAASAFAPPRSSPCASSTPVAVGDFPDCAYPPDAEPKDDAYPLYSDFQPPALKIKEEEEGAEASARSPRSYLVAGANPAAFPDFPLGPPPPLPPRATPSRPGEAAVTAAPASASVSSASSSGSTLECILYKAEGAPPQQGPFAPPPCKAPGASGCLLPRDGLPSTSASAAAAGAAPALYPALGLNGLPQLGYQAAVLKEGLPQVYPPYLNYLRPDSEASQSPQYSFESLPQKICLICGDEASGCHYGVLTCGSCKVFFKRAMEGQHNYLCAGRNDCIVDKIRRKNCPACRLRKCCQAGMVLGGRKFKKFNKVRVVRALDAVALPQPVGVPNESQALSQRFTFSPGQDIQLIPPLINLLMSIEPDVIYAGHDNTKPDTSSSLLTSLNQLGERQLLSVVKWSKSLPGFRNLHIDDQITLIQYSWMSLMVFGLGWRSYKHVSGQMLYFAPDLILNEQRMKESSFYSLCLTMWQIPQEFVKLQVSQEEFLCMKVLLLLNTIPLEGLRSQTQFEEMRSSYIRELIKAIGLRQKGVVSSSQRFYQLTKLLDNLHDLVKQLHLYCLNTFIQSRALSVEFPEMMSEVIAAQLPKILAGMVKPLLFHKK

A short description of test [8]: qHTS assay to identify small molecule antagonists of the progesterone receptor (PR) signaling pathway - cell viability counter screen (AID 1346798). Further: series mostly up to about 92 µM; nearly all actives have a fitted effect of over 50% in size. In a few lines: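 HEK293T PR-UAS-bla, 2% charcoal-stripped FBS; 4 hr pre-plate; cpd + R5020, 16 h 37C; LiveBLAzer read first; then CellTiter-Glo 30 min RT, luminescence.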
A short description of test [9]: qHTS assay to identify small molecule agonists of the progesterone receptor (PR) signaling pathway - cell viability counter screen (AID 1346799; calls by dose curve; further: nearly all actives have a fitted effect of over 45% in size; further: potency means the concentration at half of the fitted maximal effect). An outline of the steps:
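Luminescence from CellTiter-Glo, added after the beta-lactamase FRET read in the same wells, gave cytotoxicity in PR-UAS-bla HEK293T cells treated with compounds for 16 hr at 37C.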

The nature of test [10]: qHTS assay to identify small molecule antagonists of the TGF-beta/Smad signaling pathway - cell viability counter screen (AID 1346824). Further: nearly all actives have a fitted effect of over 50% in size. In a few lines: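 SBE-bla HEK 293T cells were plated overnight at 37 C, then given compounds in DMSO plus TGF-beta1 (added as 0.25 ng/mL solution) for 5 hr. After the bla read, CellTiter-Glo was added to the same wells and luminescence read after 30 min at room temperature.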

Test [11] in a line: qHTS assay to identify small molecule agonists of the TGF-beta/Smad signaling pathway - cell viability counter screen (AID 1346829). Further: top concentration of the series differs between compounds; nearly all actives have a fitted effect of over 45% in size. In a few lines:
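HEK 293T SBE-bla line, 5 hr compound exposure at 37 C, multiplexed CellTiter-Glo viability read by luminescence.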

The nature of test [12]: qHTS assay to identify small molecule agonists of the TGF-beta/Smad signaling pathway (AID 1346859; active means well fitted activation curve with a large enough effect in the signal ratio in the repeat runs, not every such curve was filed as active; the % refers to the signal ratio; further: series mostly up to about 77 µM). An outline of the steps:
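SBE-bla HEK 293T, 4,000 cells/well, plated o/n; cpd in DMSO, 5 hr, 37 C/5% CO2; B/G FRET substrate 2 hr RT; ex 405, em 460/530 nm.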

Test [13] concerns the target Thyrotropin-releasing hormone receptor (Homo sapiens) (UniProt P34981). As to the kind of experiment: qHTS assay to identify small molecule antagonists of the thyrotropin-releasing hormone receptor (TRHR) signaling pathway (AID 1346877; active means well fitted inhibition curve with a large enough effect in the repeat runs, not every such curve was filed as active; further: series mostly up to about 51 µM). An outline of the steps:
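Intracellular calcium fluorescence, read kinetically every second over 3 min, reports TRH-evoked signalling in HEK293 cells carrying TRHR. Test compounds were added 5 min ahead of a 1 nM TRH challenge.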

Test [14] has the same target. As to the kind of experiment: qHTS assay to identify small molecule agonists of the thyrotropin-releasing hormone receptor (TRHR) signaling pathway (AID 1346891; calls by dose curve; further: series mostly up to about 58 µM). An outline of the steps: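 Intracellular calcium rise, read as fluorescence every second for 3 min, served as the agonist signal in dye-loaded HEK293 cells expressing TRHR; each compound ran at 15 concentrations in triplicate.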

Test [15] deals with Estrogen receptor (Homo sapiens) (UniProt P03372). Nature of the test: qHTS assay to identify small molecule agonists of the estrogen receptor alpha (ER-alpha) signaling pathway in the presence of an antagonist (AID 1259383; calls by dose curve; further: top concentration of the series differs between compounds; nearly all actives have a fitted effect of over 15% in size). An outline of the steps:
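VM7Luc4E2, endog. ER-alpha + 4×ERE-luc; charcoal-stripped FBS, phenol red-free, 5 d; 24hr plating; +10.0nM ICI-182,780 (final); cpds 15 conc, 22hr, 37C/5% CO2; ONE-Glo luminescence.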

A short description of test [16]: qHTS assay to identify small molecule agonists of the estrogen receptor alpha (ER-alpha) signaling pathway in the presence of an antagonist - cell viability counter screen (AID 1259386).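 Further: series mostly up to about 92 µM; cells exposed to compounds for 22 h at 37 °C before the viability read; nearly all actives have a fitted effect of over 30% in size.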 An outline of the steps: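 VM7Luc4E2, stripped-serum pre-culture 5 d; 24hr plating; +ICI-182,780 10.0nM final; cpds 15 conc, 22hr, 37C/5% CO2; CellTiter-Fluor added at 21hr, fluorescence 1hr later.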

Test [17] has as its target Progesterone receptor (Homo sapiens) (UniProt P06401). Nature of the test: qHTS assay to identify small molecule antagonists of the progesterone receptor (PR) signaling pathway (AID 1346795; active means well fitted inhibition curve with a large enough effect in the signal ratio in the repeat runs, not every such curve was filed as active; the % refers to the signal ratio). In a few lines:
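Read-out is fluorescence from the LiveBLAzer B/G FRET substrate, cleaved by a UAS-controlled beta-lactamase in PR-UAS-bla HEK293T cells after 16 hr exposure to compound plus 1 nM promegestone (final), followed by 2 hr at room temperature.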

Test [18] concerns the target Thyrotropin receptor (Homo sapiens) (UniProt P16473). Nature of the test: qHTS assay to identify small molecule antagonists of the thyroid stimulating hormone receptor (TSHR) signaling pathway (AID 1259385; calls by dose curve; further: nearly all actives have a fitted effect of over 20% in size). In a few lines: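 TSHR-HEK293 cells were plated and held 18 h at 37C/5% CO2, then given compound plus Ro20-1724 and stimulated with TSH at 1.5 ng/mL final. After 30 min at room temperature, cAMP was detected with cAMP-d2/anti-cAMP-cryptate (1 h) by fluorescence.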

Inconclusive results are not listed. Active and inactive are the calls of the source. Unless noted, the call rests on the fitted dose curve; in most records, active means well fitted curve in the direction sought with a large enough effect in the repeat runs; inconclusive means weak or mixed curves; inactive means no such curve, though single readings can be large; an effect the other way counts as inactive or inconclusive.

Sequence of Thyrotropin-releasing hormone receptor (Homo sapiens) (P34981 whole entry, looked up): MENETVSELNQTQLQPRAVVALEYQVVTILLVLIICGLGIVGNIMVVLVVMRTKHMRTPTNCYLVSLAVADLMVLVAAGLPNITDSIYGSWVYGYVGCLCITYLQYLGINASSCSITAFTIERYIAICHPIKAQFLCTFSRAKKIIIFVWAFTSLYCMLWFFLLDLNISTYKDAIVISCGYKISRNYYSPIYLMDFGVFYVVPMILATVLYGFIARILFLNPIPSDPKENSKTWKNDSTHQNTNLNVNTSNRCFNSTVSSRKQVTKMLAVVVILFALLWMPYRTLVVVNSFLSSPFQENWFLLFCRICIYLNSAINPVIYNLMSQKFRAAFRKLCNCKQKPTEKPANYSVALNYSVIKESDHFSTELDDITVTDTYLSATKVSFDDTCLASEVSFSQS
Sequence of Estrogen receptor (Homo sapiens) (P03372 whole entry, looked up): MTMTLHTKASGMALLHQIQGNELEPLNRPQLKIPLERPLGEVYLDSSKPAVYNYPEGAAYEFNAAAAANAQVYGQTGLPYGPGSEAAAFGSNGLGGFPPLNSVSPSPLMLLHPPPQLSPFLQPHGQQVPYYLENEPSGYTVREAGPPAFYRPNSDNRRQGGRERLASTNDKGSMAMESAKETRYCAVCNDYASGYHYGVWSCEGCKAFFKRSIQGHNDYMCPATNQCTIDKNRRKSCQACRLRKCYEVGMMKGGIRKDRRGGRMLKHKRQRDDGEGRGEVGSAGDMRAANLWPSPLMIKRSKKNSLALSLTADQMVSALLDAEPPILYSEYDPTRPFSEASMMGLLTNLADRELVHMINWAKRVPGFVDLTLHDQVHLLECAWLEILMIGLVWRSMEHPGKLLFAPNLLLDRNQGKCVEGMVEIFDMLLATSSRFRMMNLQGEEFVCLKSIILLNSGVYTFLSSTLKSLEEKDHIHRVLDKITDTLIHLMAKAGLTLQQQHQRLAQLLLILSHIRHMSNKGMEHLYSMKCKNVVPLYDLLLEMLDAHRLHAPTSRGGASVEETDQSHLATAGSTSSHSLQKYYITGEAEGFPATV
Sequence of Thyrotropin receptor (Homo sapiens) (P16473 whole entry, looked up): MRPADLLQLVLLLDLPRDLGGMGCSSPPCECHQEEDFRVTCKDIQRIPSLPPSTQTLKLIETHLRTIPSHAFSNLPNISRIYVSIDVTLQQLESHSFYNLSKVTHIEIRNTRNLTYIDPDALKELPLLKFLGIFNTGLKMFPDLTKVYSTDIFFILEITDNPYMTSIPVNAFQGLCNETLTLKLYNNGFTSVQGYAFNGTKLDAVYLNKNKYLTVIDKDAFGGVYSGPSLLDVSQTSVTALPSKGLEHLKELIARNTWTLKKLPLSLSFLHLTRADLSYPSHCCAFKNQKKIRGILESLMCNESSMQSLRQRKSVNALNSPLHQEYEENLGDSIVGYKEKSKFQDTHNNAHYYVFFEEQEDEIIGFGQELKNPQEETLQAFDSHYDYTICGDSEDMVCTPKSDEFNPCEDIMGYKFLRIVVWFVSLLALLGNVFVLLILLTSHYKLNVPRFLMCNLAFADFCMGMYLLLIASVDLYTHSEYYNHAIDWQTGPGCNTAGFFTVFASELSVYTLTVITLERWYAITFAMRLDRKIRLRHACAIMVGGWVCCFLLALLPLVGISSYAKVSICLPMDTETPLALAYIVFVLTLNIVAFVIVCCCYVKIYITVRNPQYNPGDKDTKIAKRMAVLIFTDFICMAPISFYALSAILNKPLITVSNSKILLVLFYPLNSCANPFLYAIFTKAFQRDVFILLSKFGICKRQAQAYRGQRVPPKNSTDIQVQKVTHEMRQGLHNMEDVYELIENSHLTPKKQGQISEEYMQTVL

`CC1(C)CC(=O)CC(C)(C)N1[O]`: the Potency result in test [1], in test [2], in [3], in test [4], in test [5] and in [7] was “inactive” each time. In addition, the Potency entry in [8], in [9], in test [10], in [11] and in test [13] was “inactive” each time. Moreover, the molecule was called inactive in test [6], in [12] and in test [14].
As for `C=CCc1ccccc1O`, the Potency result in test [1], in test [2], in [3], in test [4], in [5] and in [15] was “inactive” each time. Also, the Potency result in [16], in [7], in test [17], in test [8], in test [9] and in [10] was “inactive” throughout. Further, the Potency result in test [11] and in test [13] was “inactive” throughout. Moreover, the molecule was classed as inactive in test [12] and in test [14].
As to `c1ccc2c(c1)-c1cccc3cccc-2c13`, the Potency entry in test [1], in [2], in test [3], in [4], in test [5] and in test [18] was “inactive” throughout. In addition, the Potency result in test [16], in test [8], in [9], in test [10] and in [11] was “inactive” in each case. Further, the call in test [6] and in test [12] was inactive.
Take `O=C(O)C(F)(F)C(F)(F)C(F)(F)C(F)(F)C(F)(F)F`: the Potency entry in test [1], in test [2], in test [3], in [4], in test [5] and in test [15] was “inactive” each time. Besides, the Potency result in test [18], in test [7], in [17], in [8], in test [9] and in test [10] was “inactive” each time. Also, the Potency result in [11] and in test [13] was “inactive” throughout. The call in test [12] and in [14] was inactive.
For `CCCN(CCC)c1c([N+](=O)[O-])cc(C(C)C)cc1[N+](=O)[O-]`, the Potency entry in test [1], in test [2], in test [3], in [4], in test [5] and in test [15] was “inactive” throughout. The Potency entry in test [18], in test [16], in test [7], in test [8], in test [9] and in test [10] was “inactive” throughout. The Potency result in test [11] and in test [13] was “inactive” each time. The molecule was classed as inactive in [6], in test [12] and in test [14].
Consider `CCOC(=O)C1OC1(C)c1ccccc1` (stereo unspecified), for which the Potency result in [1], in test [2], in [3], in test [4], in test [5] and in [18] was “inactive” throughout. The Potency result in test [7], in [17], in test [8], in [9], in test [10] and in test [11] was “inactive” throughout. Besides, the Potency result in [13] was “inactive”. Also, the outcome in [12] and in test [14] was inactive.
With `NC(=S)c1c(Cl)cccc1Cl`, the Potency entry in [1], in [2], in test [3], in [4], in test [5] and in test [15] was “inactive” in each case. Moreover, the Potency entry in [18], in test [16], in [8], in test [9], in test [10] and in test [11] was “inactive” each time. The outcome in [6] was inactive.
As for `CC(Oc1cc(Cl)c(Cl)cc1Cl)C(=O)O` (stereo unspecified), the Potency entry in test [1], in [2], in test [3], in test [15], in test [18] and in test [16] was “inactive” each time. Also, the Potency result in test [17], in [8], in test [10], in [11] and in test [13] was “inactive” throughout. In addition, the Potency in test [9] is 48.7 µM (active). Moreover, in [14], the molecule was classed as inactive.
Turning to `O=[N+]([O-])O[C@H]1CO[C@H]2[C@@H]1OC[C@H]2O[N+](=O)[O-]`, the Potency result in test [1], in test [2], in test [3], in test [5], in test [15] and in [18] was “inactive” throughout. In addition, the Potency result in [16], in test [7], in test [9], in test [10], in test [11] and in test [13] was “inactive” in each case. Further, the result in test [6] and in test [14] was inactive.
